IDE act: human IDE activators in live cells, primary screen, fluorescence polarization, HEK cells, FAbeta-B substrate | activation, % at 5.96 µM | FAbeta-B cleavage; 0% vehicle, 100% cell-free pure enzyme wells | Insulin-degrading enzyme (Homo sapiens), P14735 | hit rate 0.073% among 340,000;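 active means activation above the mean of all tested compounds plus 3 SD, set per screening campaign, cut at about 17% in these data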
M18AAP inhibitor: PfM18AAP inhibitors, malaria aminopeptidase, primary screen, biochemical, QFRET, recombinant enzyme. M18 aspartyl aminopeptidase (Plasmodium falciparum 3D7). H-Glu-NHMec fluorogenic cleavage. inhibition, % at 7.35 µM. hit rate 1.2% among 290,000;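 active means inhibition above the campaign mean inhibition over all tested compounds plus 3 SD, cut at about 28% in these data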;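 further: 0% = plate median of test compound wells and 100% = 2 mM ZnCl2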
PolyA inh: polyadenylation inhibitors in yeast reporter cells, primary screen, luminescence, S. cerevisiae; activity score, % at 12 µM; hit rate 0.02% among 300,000; S. cerevisiae SKY197-pL101 polyadenylation reporter, beta-gal luminescence; efflux-impaired pdr1/pdr3 knockout yeast; score 100 = 6 SD above DMSO;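 active means lowest replicate activity score at least 50, where 100 means six control SD above control mean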;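 further: yeast exposed to compound for 9 h at 30 °C; higher score means more reporter readthrough which indicates perturbed polyadenylation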
CaV13 ICDI inh: Disruptors of the CACNA1D IQ motif to Ca2+-dependent inactivation inhibitor domain association, primary screening, Förster resonance energy transfer in intact living …; HEK cells, CFP/YFP FRET ICDI-IQ, plate reader, 10 min; percent FRET-ratio fall versus neutral wells; inhibition, % at 12.3 µM; hit rate 0.098% among 340,000;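 active means mean replicate inhibition of at least 30% and at least 1% of replicates passing that level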;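 further: 0% = median of the neutral control wells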
ALR inh: inhibitors of human ALR sulfhydryl oxidase, primary screen, biochemical, H2O2 detection, HRP-luminol luminescence, single point; FAD-linked sulfhydryl oxidase ALR (Homo sapiens), P55789; purified ALR, DTT oxidation; inhibition, % (no concentration beside the values); hit rate 3.8% among 290,000; AID 485317, 2010;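 active means mean replicate inhibition above about 79%, with every replicate also reaching it, limit read from the data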
Target sequence (P55789 whole entry, looked up): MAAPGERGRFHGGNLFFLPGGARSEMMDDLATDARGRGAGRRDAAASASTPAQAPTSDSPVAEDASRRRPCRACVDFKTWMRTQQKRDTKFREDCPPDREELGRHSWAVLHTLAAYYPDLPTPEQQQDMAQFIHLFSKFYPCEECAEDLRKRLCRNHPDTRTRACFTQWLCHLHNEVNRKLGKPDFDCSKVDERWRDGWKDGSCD
IDE inh: human IDE inhibitors in live cells, primary screen, fluorescence polarization, HEK cells, FAbetaB substrate. Insulin-degrading enzyme (Homo sapiens), P14735. FAbetaB cleavage. inhibition, % at 5.59 µM. hit rate 0.41% among 320,000. AID 434962, 2010;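 active means percent inhibition above the average of all tested compounds plus 3 SD, set per screening campaign, cut at about 16% in these data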;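 further: IDE supplied by intact live HEK cells; FP after avidin binding of uncleaved biotin substrate so inhibition keeps polarization high; 0% = DMSO wells and 100% = 60 µM reference IDE inhibitor Ii1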
Starred values were filed as active, the others as inactive; ? = inconclusive; / = no result given. This is a sample that favours compounds with a hit; in the whole collection about 4.1% have one here.

SMILES | IDE act | M18AAP inhibitor | PolyA inh | CaV13 ICDI inh | ALR inh | IDE inh
OCC1OC(Oc2c(Br)cc(Br)cc2Br)C(O)C(O)C1O (stereo unspecified) | 4.1 | / | / | -8.3 | / | /
Cc1c([N+](=O)[O-])c(C(=O)Sc2ccc(Br)cc2)nn1C | -7.1 | 2.9 | -13.4 | -20.7 | 99.2* | 4.8
Cc1nnc2n(c1=O)N=C(c1ccc(Cl)cc1)CS2 | 2.0 | 10.9 | 2.1 | -4.3 | 99.2* | -3.0
COc1ccc(-c2coc3cc(O)ccc3c2=O)cc1O | 4.3 | 12.0 | 1.9 | / | 76.9* | 5.7
Nc1[nH]c(C(=O)c2ccccc2)c(-c2ccccc2C(F)(F)F)c1C(=O)c1cccs1 | / | / | / | -15.2 | / | /
COc1ccccc1OCCn1c(=O)oc2ccc(C)cc21 | 1.2 | -0.7 | -22.0 | -1.2 | / | 3.7
COC(=O)CSc1nc2sc3c(c2c(=O)n1-c1ccccc1)CCN(C)C3 | -5.6 | 0.2 | -3.4 | -4.9 | 99.6* | -3.6
Cc1ccc(S(=O)(=O)Cc2ccc(C(=O)N3CCN(c4cccc(C)c4C)CC3)o2)cc1 | -17.1 | 3.9 | 2.0 | -4.6 | -3.9 | 7.5
Cc1ccc(NC(=O)CSCC(=O)O)cc1 | -1.6 | 1.9 | -16.2 | -19.8 | 97.8* | -4.7
O=C(O)/C(=C\c1ccc(Cl)cc1)c1ccc(S(=O)(=O)N2CCCC2)s1 | -1.1 | / | / | -3.7 | 97.6* | -2.6
Cc1cc2c(cc1S(=O)(=O)N1CCOCC1)NC(=O)CO2 | 0.7 | -14.7 | -3.0 | -3.6 | / | -4.7
O=C(COC(=O)Cc1ccccc1F)Nc1ccc(SC(F)F)cc1 | 0.1 | -1.5 | -4.3 | -5.6 | 19.6 | 4.0
COCc1ccc(C(=O)N2CCCC(Nc3ccc4c(c3)OCCO4)C2)o1 (stereo unspecified) | 3.2 | 8.1 | 11.8 | -1.6 | 98.7* | 1.7
CCC1=NN2C(=N)/C(=C\c3ccc(OCc4cc(=O)n5nc(CC)sc5n4)c(OC)c3)C(=O)N=C2S1 | 8.0 | 0.2 | 25.2 | -2.4 | / | /
COc1ccc([N+](=O)[O-])cc1-c1[nH]c(-c2ccc(C(=O)O)cc2)nc1-c1ccccc1 | 2.8 | -0.9 | -3.2 | -4.8 | 98.0* | 0.8
Cc1cc(C)cc(C(=O)Oc2coc(CSc3nnc(NC(=O)C4CC4)s3)cc2=O)c1 | -4.4 | 0.3 | -9.8 | -19.9 | / | 0.0
CCCc1sc(N/N=C/c2ccccn2)nc1-c1ccc(F)cc1 | 0.9 | -3.4 | -21.0 | / | 1.4 | -1.7
Cc1oc(-c2ccc(Cl)cc2)nc1CS(=O)CC(=O)NCCCN1CCCC(C)C1 (stereo unspecified) | -1.5 | -1.3 | -3.8 | -5.1 | 99.0* | 4.0
CCOc1ccccc1NC(=O)c1c(NC(=O)CCC(=O)O)sc2c1CCCCC2 | -5.2 | 20.3 | / | -9.3 | / | /
C[n+]1ccc(/C=N/Nc2nc(Cl)c(C#N)c(Cl)c2Cl)cc1 | -2.3 | 4.5 | -24.5 | 1.9 | 82.2* | 5.1
CC(C)Oc1ccc(F)cc1-c1cc(C(=O)NCc2cccs2)[nH]n1 | / | / | / | -9.7 | / | /
Cc1cccc(C(C(=O)NC2CCCCC2)N(Cc2cccnc2)C(=O)c2csnn2)c1 (stereo unspecified) | 0.6 | -1.6 | 17.0 | -2.7 | -8.2 | 2.3
Cc1oc(-c2ccc(Cl)cc2)nc1CS(=O)CC(=O)NCCCN1CCN(Cc2ccccc2)CC1 (stereo unspecified) | 0.3 | -8.2 | -6.3 | -2.3 | ? | 1.5
O=C(NCCCN1CCOCC1)c1ccc2c(c1)N(Cc1ccccc1)CCS2 | 4.0 | -5.1 | -2.6 | -6.4 | 99.2* | 4.3
CCCOc1ccc(C(=O)C(CN2CCCC2)c2ccccc2)cc1 (stereo unspecified) | 1.4 | 4.2 | -16.8 | -5.1 | 96.0* | 6.0
SMILES | IDE act | M18AAP inhibitor | PolyA inh | CaV13 ICDI inh | ALR inh | IDE inh
CCCNC(=O)c1ccccc1NC(=O)c1ccc2c(c1)NC(=O)C(C)S2 (stereo unspecified) | 3.2 | 0.0 | -9.0 | -6.7 | 1.5 | 4.4
C/C(=N\N1CCN(Cc2ccc(Cl)cc2)CC1)c1ccc([N+](=O)[O-])cc1 | 5.4 | -2.9 | 10.0 | -7.6 | -4.2 | 1.8
CN(C)c1ccc(NC(=O)c2ccc(N3CCOCC3)nc2)cc1 | -1.9 | 2.4 | 8.1 | / | 99.7* | -0.8
CC(=O)/C(=N\Nc1ccccc1)Sc1nncn1C | -2.4 | 16.5 | 5.6 | -2.6 | 97.6* | 1.7
CCC(=O)[C@@]1(C)[C@H](C)C[C@H]2[C@@H]3CCC4=CC(=O)C=C[C@]4(C)[C@H]3[C@@H](O)C[C@@]21C | 0.5 | / | / | -5.4 | -7.1 | 0.9
CCn1c(SCC(=O)Nc2oc(-c3ccccc3)c(-c3ccccc3)c2C#N)nnc1-c1ccncc1 | -3.4 | 11.7 | -6.2 | / | 29.2 | 1.3
CC(=O)c1ccc(N2CCN(c3ccc(C(N)=O)cc3[N+](=O)[O-])CC2)cc1 | -1.5 | -2.4 | -0.3 | -17.8 | -7.1 | -0.2
NC1=NC[C@H](Cc2ccccc2)N1CC1CCCCC1 | 2.7 | / | 6.6 | -5.0 | -7.7 | 2.3
OCCCNc1nc(-c2ccc(Cl)cc2)nc2ccccc12 | -4.0 | -1.8 | -25.0 | -4.0 | 97.7* | -2.5
CCN(CC)S(=O)(=O)c1ccc(NC(=O)c2c(-c3ccccc3)noc2C)cc1 | 3.1 | 6.4 | -5.3 | 14.1 | 93.2* | 0.3
O=C(O)CSCC(=O)Nc1ccc(C2CCCCC2)cc1 | 0.2 | 3.7 | 7.8 | -10.4 | 98.4* | 2.6
COc1cc(C(=O)N/N=C/c2coc3ccccc3c2=O)cc(OC)c1OC | 0.7 | 29.7* | 1.0 | -19.2 | 52.5 | 1.8
Cc1ccccc1CS(=O)(=O)CCC(=O)NCCCN1CCN(c2ccccc2F)CC1 | -0.6 | -16.1 | 9.5 | / | 7.9 | -0.4
CC(c1ccccc1)N1C(=O)c2ccc(C(=O)Nc3ccccc3C(=O)O)cc2C1=O (stereo unspecified) | 1.9 | -1.7 | -11.7 | -7.3 | 97.6* | 8.0
COc1cccc(OC)c1C(=O)NCCc1ccccc1 | 0.9 | / | -16.1 | -3.4 | -1.9 | 4.3
CC(=O)N1CC(=O)N=C1SCC(=O)Nc1nc(C)c(-c2ccccc2)s1 | -1.9 | 8.9 | 8.7 | -10.1 | 98.3* | -3.0
CC1=C(C(=O)OC(C)C)C(c2cccs2)C(C(=O)OC(C)C)=C(C)N1 | 2.2 | 4.2 | -5.1 | -3.0 | 1.1 | 1.8
Cc1cccc(NC(=O)CSc2nc3nc(C)cc(C)c3c(=O)[nH]2)c1 | 0.9 | 5.5 | 17.8 | -6.6 | 43.8 | -3.3
COc1cc(/C=N/n2c(C3CCCCC3)n[nH]c2=S)ccc1O | -9.3 | 21.0 | 20.2 | -4.8 | 98.1* | /
CNC(=S)c1cc(C(C)(C)C)c(O)c(C(C)(C)C)c1 | -7.0 | 3.1 | 0.1 | 3.2 | 11.2 | -0.2
COc1cc(/C=N/NC(=O)CNC(=O)c2ccco2)ccc1O | 3.3 | -8.0 | 16.5 | -4.9 | 99.3* | 6.9
Nc1nc2cc(Cl)c(Br)cc2o1 | -6.7 | / | / | -4.8 | / | /
C[C@H]1CN([C@@H](C)CO)C(=O)CCCn2nncc2CO[C@@H]1CN(C)Cc1cccc2c1OCCCO2 | / | / | / | -6.4 | / | /
